Measurements published in PubChem BioAssay.
A number with no mark means an inactive call. How the calls were made is not given here.

target: Pantothenate synthetase (Mycobacterium tuberculosis (strain ATCC 25618 / H37Rv)) (UniProt P9WIL5); experiment: Coupled enzyme confirmation of inhibitors against recombinant Mtb PanC (AID 375); conditions: coupled enzyme assay; at 10 µM, stronger effect = higher value;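 further: 0% = full reaction with vehicle and 100% = no enzyme background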
Sequence (P9WIL5 whole entry, looked up): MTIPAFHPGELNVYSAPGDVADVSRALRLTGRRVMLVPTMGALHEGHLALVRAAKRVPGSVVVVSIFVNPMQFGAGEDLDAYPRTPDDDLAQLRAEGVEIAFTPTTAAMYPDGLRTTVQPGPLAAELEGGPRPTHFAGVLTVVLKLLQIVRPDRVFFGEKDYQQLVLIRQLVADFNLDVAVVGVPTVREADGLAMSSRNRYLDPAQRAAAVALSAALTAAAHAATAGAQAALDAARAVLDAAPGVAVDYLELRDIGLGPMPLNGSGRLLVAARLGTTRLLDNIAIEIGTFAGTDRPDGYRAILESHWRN

Row | Structure (SMILES) | inhibition
1 | CCN(CC)S(=O)(=O)c1cccc(-c2nnc(SCCOc3ccccc3C)o2)c1 | 1%
2 | NC(=O)c1ccccc1NC(=O)CCCN1C(=O)CCC1=O | 10%
3 | Cc1cc(C)nc(NC(=O)c2c(-c3c(Cl)cccc3Cl)noc2C)n1 | 2%
4 | COc1ccc(CCNS(=O)(=O)c2ccc(C(=O)NCc3ccco3)cc2)cc1OC | 0%
5 | Cc1cccc(-c2nnn(CC/C(N)=N/O)n2)c1 | 3%
6 | CCOC(=O)c1ccc(N=Cc2nc(-c3ccccc3)oc2OC(C)=O)cc1 | 0%
7 | CC(=O)Nc1ccc2nc(-c3cccnc3)[nH]c2c1 | 0%
8 | Cc1cc(C)c2c(n1)sc1c(N3CCOCC3)ncnc12 | 5%
9 | COCCN1CCN(c2c(C)c(C)nc3cc(-c4cccc(OC)c4)nn23)CC1 | 0%
10 | O=S(=O)(Cc1ccccc1)N1CCN(Cc2ccccc2)CC1 | 5%
11 | CN1CCC(NC(=O)c2cccs2)CC1 | 2%
12 | CCCCCc1c(O)c2ccccc2[nH]c1=O | 0%
13 | C1CCC2=NCCCN2CC1 | 7%
14 | CC(C)c1ccc(NC(=O)C2CC(=O)N(C(C)C)C2)cc1 (stereo not given) | 5%
15 | CS(=O)(=O)N(CC(=O)NCCSCc1cccc(Cl)c1)c1ccc2c(c1)OCO2 | 1%
16 | CC(C)C(OC(=O)c1ccco1)C(=O)NCc1ccccc1 (stereo not given) | 5%
17 | CCOc1cc(C2/C(=C(/O)c3ccc(OC(C)C)cc3)C(=O)C(=O)N2CCCOC)ccc1O (stereo not given) | 0%
18 | CC(C)=CCSc1nnc(CCNC(=O)OC(C)(C)C)o1 | 3%
19 | CCOc1ccc2nc(SCC(=O)Nc3ncccn3)[nH]c2c1 | 0%
20 | CCOC(=O)Cc1ccc(NS(=O)(=O)c2ccc(SC)cc2)cc1 | 0%

Row | Structure (SMILES) | inhibition
21 | Cc1cc(-n2c(C)cc(C(=O)CSc3nnnn3-c3ccc(Cl)cc3)c2C)no1 | 7%
22 | COc1cccc2c1C(=O)c1c(O)c3c(c(O)c1C2=O)C[C@@](O)(C(=O)CO)C[C@@H]3O[C@H]1C[C@H](N)[C@H](O)[C@H](C)O1 | 5%
23 | CCCSc1nnc(-c2ccccc2NC(=O)CC)c(=O)[nH]1 | 0%
24 | CCN(CC)CCNC(=O)c1ccc(NC(C)=O)cc1 | 0%
25 | CCN(CC)C(=O)c1sc(NC(=O)c2ccco2)c(C#N)c1C | 15%
26 | O=C(Nc1ccccc1C(=O)N1CCOCC1)C1CCC(=O)N1C1CCCC1 (stereo not given) | 1%
27 | COC(=O)c1[nH]c2cccc(C)c2c1NC(=O)CN1CCCc2ccccc21 | 1%
28 | O=C(COc1ccc(F)cc1)Nc1ccc(-n2cnnn2)cc1 | 0%
29 | O=C(C1CCN(S(=O)(=O)c2ccc(-n3cnnn3)cc2)CC1)N1CCN(c2ccccc2)CC1 | 11%
30 | CNc1nnc(-c2cccc(N(C)C)c2)s1 | 0%
31 | O=C(c1ccccc1)c1ccncc1 | 10%
32 | O=C(Nc1ccc(Cl)cc1C(=O)Nc1ccncc1)c1ccco1 | 4%
33 | COc1ccc(OC)c(C2C3=C(CCCC3=O)Nc3c2c(=O)n(C)c(=O)n3C)c1 (stereo not given) | 0%
34 | COc1ccc(N(CC(=O)Nc2ccc3c(c2)OCCO3)S(=O)(=O)c2cccnc2)cc1 | 0%
35 | COC(=O)[C@@H](N)Cc1ccc(O)cc1 | 0%
36 | CCN(CC(=O)Nc1ccc(S(N)(=O)=O)cc1)S(=O)(=O)c1cc(C)ccc1OC | 6%
37 | COc1ccc(CCNC(=O)c2ccncc2)cc1OC | 4%
38 | COC(=O)c1sccc1NC(=O)c1csc(C)c1 | 6%
39 | COC(=O)C(C)Sc1nc2c(c(=O)n(C)c(=O)n2C)n1Cc1cccc(C)c1 (stereo not given) | 2%
40 | COc1ccc(NC(=O)CCc2ccccc2)cc1NC(=O)c1ccco1 | 9%
